From ChEMBL document CHEMBL3988442, “University of Dundee, Small-Polar-MMV Screening Library” (2021)
The campaign covered roughly 48,000 compounds. About 13,000 (27%) showed an effect of 50% or more. Some of the results follow.

Test system: Wolbachia pipientis
Experiment: Anti-Wolbachia Cell-Based Screen
Type: functional
Design: scale not given: in the data most compounds retested in dose-response had high values
Conditions: 5 µM

SMILES | Percent Effect [%]
CCc1nc(C2CCCN2C(=O)CCc2c(C)noc2Cl)no1 (stereo not drawn) | 102.7
COCc1csc(NC(=O)NCc2ccc(C)s2)n1 | 0.0103
CCOC1CC2(CCN(Cc3cnn(C)c3)CC2)c2ccc(C)cc21 (stereo not drawn) | -1.962
Cc1noc(C)c1-c1cnc(CC2CCN(C(=O)c3cc[nH]n3)C2)cn1 (stereo not drawn) | -12.99
CSCC(=O)N1CCCN(c2ccccc2C)CC1 | 124.1
CC(CCNC(=O)NCCNc1cnccn1)c1ccccc1 (stereo not drawn) | 0.7277
CCN(CC1CCOCC1)C(=O)Cn1cccc(C(F)(F)F)c1=O | -10.75
Cc1noc(C(C)C)c1C(=O)NCCC(=O)N1CCCCC1 | 90.26
CCS(=O)(=O)N1C[C@H](c2nc(C)no2)C[C@H]2OCC[C@H]21 | 131.3
CC(=O)NC1CCN(C(=O)Nc2ccc(SC(F)F)cc2)CC1 | 1.325
CC(=O)N1CCC(NC2(Cc3cc(C(C)(C)O)on3)COC2)CC1 | 1.756
COc1ccc(C(=O)N2CCCCC2Cn2cccn2)c(F)c1 (stereo not drawn) | 4.231
CCN(CC)c1ncccc1CNCc1cc2ccccc2s1 | 111.2
COCCN1CCC2(CCCN(C(=O)c3ccoc3C)C2)C1=O (stereo not drawn) | -2.249
NCc1cc(NCC(c2ccccn2)N2CCOCC2)ncn1 (stereo not drawn) | -3.716
Cc1noc(C)c1CN1C(=O)[C@H]2CC[C@@H]1CN(Cc1cccnc1N)C2 | 18.74
Clc1ccc2oc(C3CCN(Cc4cccnc4)CC3)nc2c1 | -21.47
CC(C)OCCS(=O)(=O)c1ccccc1C#N | -1.71
O=C(O)CCc1cc2n(n1)CCN(Cc1cnc(N3CCCC3)nc1)C2 | -15.82
Cc1ncc2c(n1)CN(CC(O)COc1ccc(C#N)cc1)CC2 (stereo not drawn) | -6.644
FC(F)(F)c1ccc(CN2CCN(Cc3cscn3)CC2)cc1 | -5.816
CCOc1cccc(CNC(=O)NC2CC=CC2)c1OC(F)F | 3.017

SMILES | Percent Effect [%]
CC(C)(C)n1ccc(C(=O)N2CCCC(c3ncc[nH]3)C2)c1 (stereo not drawn) | -9.494
CN(C)C(CNC(=O)NCCc1cccc(O)c1)c1ccco1 (stereo not drawn) | 7.876
COc1cccc(-c2nccc(C3CCCN3C)n2)c1 (stereo not drawn) | 102
CC(NCc1ccccn1)c1ccc(N2CCN(C)CC2)c(F)c1 (stereo not drawn) | -5.411
CN(C)Cc1cnc2n1CCN(Cc1ccsc1)CC2.O=C(O)C(F)(F)F.O=C(O)C(F)(F)F | -11.04
CCOc1ccc(NC(=O)Nc2cc(N3CCCCC3)ncn2)cc1 | 16.35
CC(C)c1cc(N2CCC(CCC(=O)NC3CC3)CC2)n2nccc2n1 | 7.052
CCn1nc(C)c(C(C)Nc2cc(C3CCNCC3)nc(C)n2)c1C (stereo not drawn) | 97.89
CCN1CCC(CNCc2cc(C)ccc2OC)C1 (stereo not drawn) | 23.09
Cc1ccc(CN2C[C@@H]3[C@@H](C(=O)N4CCCC4)CCS(=O)(=O)[C@@H]3C2)cc1.O=C(O)C(F)(F)F | -5.739
CNC(=O)[C@@H]1C[C@@H](N)CN1C1CCN(Cc2ccccn2)CC1 | -2.984
Cc1nc2c(cc1C(=O)O)CCN(CC1CC1)CC2.O=C(O)C(F)(F)F.O=C(O)C(F)(F)F | -6.324
Cc1ccc(C#N)c(N2CCC3(CCC(=O)N(CC(N)=O)C3)CC2)n1 | -13.92
Cc1noc(C)c1CSCc1nc(N)c2ccccc2n1 | -9.423
CC(NCC1CCS(=O)(=O)CC1)c1cccc(OC(F)F)c1 (stereo not drawn) | 6.07
CC1(C)OC(=O)N(CCCOc2ccc(F)cc2)C1=O | 96.74
N#CCCCS(=O)(=O)NC(=O)c1cccc(Cl)c1F | -1.006
CC(C)NC(=O)CNC(=O)C12CCC(=O)N1c1cc(Cl)ccc1S2 (stereo not drawn) | -9.931
Cc1nn(C)c(C)c1C1CCCN1Cc1nc2ccccc2n1C (stereo not drawn) | 136.2
CNC(=O)C1CCN(Cc2nc(-c3ccc(SC)cc3)oc2C)C1 (stereo not drawn) | 1.342
COc1cccc(CN2CCC(c3nccn3C(C)C)CC2)c1 | 7.494
O=C(O)C(F)(F)F.O=C(O)C(F)(F)F.c1ccc(N2CC[C@H](OCC3CC3)[C@@H]2Cc2cccnc2)nc1 | 102.1

SMILES | Percent Effect [%]
CS(=O)(=O)c1cnc(N2CCCC2)nc1C1CCN(C(=O)C2CC2)CC1 | 114.1
COc1cccc(C(=O)NC(C)CCN2CCOCC2)c1F (stereo not drawn) | 4.529
CCn1cnnc1C1CCN(C(=O)c2ccc3c(c2)nnn3C)CC1 | 122.3
CO[C@H]1CN(C)S(=O)(=O)[C@@]12CCN(Cc1ccccc1)C2 | 109.7
Cc1ccc(OC2CCN(CCn3cncn3)CC2)cc1 | -5.94
COCCOCCNC(=O)C(C)Oc1ccccc1C(F)(F)F (stereo not drawn) | 0.2325
Cc1ccc(S(=O)(=O)N2CCN(CCC#N)CC2)s1 | 7.923
Cc1cc(CN2CCN(C(c3ccccc3)c3ccccc3)CC2)no1 | -4.667
COc1ccccc1CN1C(=O)O[C@@H]2CN(CC3CC3)C[C@@H]21 | 6.078
Cc1nc(COCc2cnc3n2CCN(C)C3C)cs1.O=C(O)C(F)(F)F (stereo not drawn) | 0.7983
COCc1nc2cc(NCc3cc[nH]n3)ccc2o1 | -2.175
O=C(NCCc1cccs1)N1CCC[C@H]1CO | -11.14
CCC1(c2ccc(NS(=O)(=O)N(C)C)cc2)CCC(=O)NC1=O (stereo not drawn) | 138.3
CNC(=O)[C@@H]1CC[C@@H]2[C@@H](CCN2Cc2ccccc2F)O1.O=C(O)C(F)(F)F | -4.389
CNC(=O)C1Cc2ccccc2CN1CCC#N (stereo not drawn) | -3.828
CCOCC1CN(C(=O)N2CCCC2)Cc2cnn(C)c21 (stereo not drawn) | 85.37
CNC(=O)CN1CC[C@H]2CN(C(=O)c3ccccc3F)C[C@H]2C1.O=C(O)C(F)(F)F | 86.74
CCCc1cc(C(=O)N2CCCC(n3ccnc3C)C2)[nH]n1 (stereo not drawn) | -7.935
CCC(=O)Nc1ccc(C(C)Nc2nc3c(cnn3C)c(=O)[nH]2)cc1 (stereo not drawn) | -8.968
O=C(NCC1CCCCC1)c1nnn(-c2ccc(Br)cc2)n1 | -0.9526
CCc1nc(CCNS(=O)(=O)c2cccc(C(=O)N(C)CC)c2)cs1 | 4.281
Cc1cc(C(=O)N2CCC(O)(Cn3ccc4ccncc43)CC2)on1 | 111.8

SMILES | Percent Effect [%]
CC(CNC(=O)Nc1ccc(C#N)cc1)N1CCc2ccccc21 (stereo not drawn) | 15.75
CC(C)Nc1nc(N2CCCC2)nc2c1CN(C)CC2 | 109
CN(Cc1ncc[nH]1)S(=O)(=O)c1cccc(C(=O)N2CCOCC2)c1 | -7.295
COc1ncc(Cl)c(NCc2ccc([S+](C)[O-])cc2)n1 (stereo not drawn) | -2.144
Cc1noc(C)c1CC(=O)N1CCCC(n2ccnc2C)C1 (stereo not drawn) | 104.6
Cc1ocnc1C(=O)N1CCN(CCOc2ccccc2)CC1 | 109.9
CC(C)CN1C(=O)CO[C@@H]2CN(C(=O)NC(C)C)C[C@H]21 | -9.204
CC(C)c1nc(C2CCCN2CCOCC2CC2)no1 (stereo not drawn) | 114
CC(C)N1CCC(c2nccnc2Nc2ncccn2)CC1 | 97.4
CNC(=O)[C@@H]1C[C@@H](N)CN1C(=O)CCSCc1ccc(F)cc1 | -13.45
CC(CN1CCC2(CC1)c1nc[nH]c1CCN2S(C)(=O)=O)C(F)(F)F (stereo not drawn) | -8.098
CCN1C(=O)CCC12CCCN(Cc1nccs1)C2.O=C(O)C(F)(F)F (stereo not drawn) | 30.34
Cn1c(=O)n(C)c2cc(NS(=O)(=O)Cc3ccccc3)ccc21 | 78.16
COCCN(CCOC)c1ncccc1I | 19.77
Cc1nc(CNC(=O)C(C)(C)c2ccc(F)cc2)no1 | 7.656
CCc1nc(CCn2ccnc2-c2nccn2C)no1 | -9.052
Cl.Cl.c1csc(N2[C@H](Cn3cncn3)C[C@@H]3CNCC[C@@H]32)n1 | 3.496
O=C(NCCOc1ccc2c(c1)OCO2)N1CCCC(CO)C1 (stereo not drawn) | 85.49
O=C(N1CCOCC1)[C@@]12CCO[C@@H]1CCN(Cc1ccccc1F)C2.O=C(O)C(F)(F)F | 14.16
CCOc1ccc(C(=O)Nc2c(C)nc3scc(C)n3c2=O)cc1 | -3.66
Cc1noc(C)c1CN1CCn2cc(CN3CCCCC3)nc2C1.O=C(O)C(F)(F)F | 100
COc1ccccc1CN1CCCC2(Cc3ccccc3CNC2=O)C1 (stereo not drawn) | 121.9

SMILES | Percent Effect [%]
CC(C)(NS(C)(=O)=O)C(=O)NCCc1csc2ccccc12 | 9.786
CCC(CO)N(Cc1ccco1)C(=O)c1cccnc1NC (stereo not drawn) | -5.429
O=C(CC1CCN(CCc2ccccc2)CC1)NC1CCOCC1 | 134.1
CC(C)C(=O)NCc1cccc(N2CCCCC2=O)c1 | -5.894
CN(Cc1nnc2ccccn12)C(=O)CCNC(=O)C(C)(C)C | 7.202
CC1=C(CCN2CC[C@@H](N3CCC(O)CC3)[C@H](O)C2)C(C)(C)CCC1 | -3.551
COc1nc2c(cc1C(=O)N1C[C@@H](N)C[C@H]1C(=O)NC(C)C)CCC2 | 2.559
O=C(Cc1ccsc1)N1CCCC(CNS(=O)(=O)Cc2ccccc2)C1 (stereo not drawn) | -10.03
O=C(OCc1cccc(F)c1)c1cccc(C(=O)N2CCCC2)n1 | -9.061
O=C(O)C(F)(F)F.c1c2c(nn1CC1CCOCC1)C(CNC1CCOCC1)OCC2 (stereo not drawn) | -44.92
CCn1cc(C(=O)N2CCCN(c3cccnn3)CC2)c2ccccc21 | -8.81
CCCN1CC2(CCN(c3ccc(C(C)=O)cn3)CC2)CC1C(=O)O (stereo not drawn) | 10.16
COc1ccc(Oc2nccnc2C2CCN(C(C)=O)CC2)cc1 | 88.85
CNC(=O)c1nc2c(s1)CCN(C(=O)c1ccccc1)CC2 | -10.92
Cc1ncsc1COC(=O)c1cccc2c1OCCO2 | 128
Cc1nc(CSCCC(=O)NCc2ccncc2)cs1 | 95.93
CSc1ncc(C(=O)N2CCN(c3ccccc3C)CC2C)cn1 (stereo not drawn) | -7.257
CCOc1ccc(C(=O)N2Cc3cnc(CC)nc3C2)o1 | -12.82
CC(=O)N(C)C1CCCc2nc(C)sc21 (stereo not drawn) | -2.267
Cn1c(=O)[nH]c(=O)n2c(CC(=O)Nc3c(Cl)cccc3Cl)cnc12 | 100.8
